Results reported in PubChem BioAssay (NCATS).
Results filed as inconclusive are left out. The source made the active and inactive calls. Unless noted, calls come from the whole dose curve; as a rule, active = well fitted curve in either direction with a large enough effect (not every such curve was filed as active); inconclusive = small, poorly fitted or top-dose-only effect, or another doubt; inactive = flat fitted curve, though single readings scatter.

What was measured:
[1] = molecular target: Lysosomal acid glucosylceramidase (Homo sapiens) (UniProt P04062); assay: Glucocerebrosidase-p2 (AID 348; in the data active = potency below about 10 µM; note: potency is the fitted concentration of half-maximal effect); details: purified GBA, blue fluorogenic substrate, 40 min
Method in brief: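 Normal human glucocerebrosidase (0.2 nM) with blue fluorogenic substrate (80 uM final) in citrate/phosphate pH 5.9 with 10mM sodium taurocholate, 0.01% tween-20; 40 min RT, NaOH/glycine stop; fluorescence Ex 365/Em 440; AC50 from a titration from 0.6 nM upwards.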

[2] = AP1 Signaling Pathway (AID 357); details: ME-180 AP-1-bla reporter, EGF-induced, beta-lactamase ratio, 5 h; at 7.69 µM (top of the series) unless noted;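 note: ME-180 reporter cells stimulated with EGF at its EC50 level; % is set by controls: 0 for no effect and ±100 for the full control effect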
Method in brief: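 Cells are seeded overnight, exposed to compound titrations and an EC50 level of EGF for 5 hours at 37 °C, then loaded with CCF4 dye for 2.5 hours. Beta-lactamase activity under the AP-1 element is read as a blue/green ratio.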

[3] = molecular target: Cytochrome P450 1A2 (Homo sapiens) (UniProt P05177); assay: p450-cyp1a2 (AID 410; calls by dose curve; note: potency is the fitted concentration of half-maximal effect;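 for activity change, negative = inhibition: -100% = full effect of reference inhibitor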); details: recombinant CYP1A2, luciferin-ME demethylation, luminescence; series mostly up to 57 µM
Method in brief: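 O-Demethylation of luciferin 6' methyl ether by human CYP1A2 is monitored as luciferase luminescence. Substrate sits at Km (100uM); enzyme is 20nM. Values are scaled to 57 uM furafylline as maximal inhibition.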

[4] = Stat Signaling Pathway (AID 446); details: ME-180 SIE beta-lactamase reporter, IL-6 stimulated, 5 h; at 7.69 µM (top of the series) unless noted;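 note: ME-180 cervical cancer cells given 40 pM IL-6 alongside compound; SIE-controlled beta-lactamase reporter measured as 460/530 nm FRET emission ratio; % is set by controls: 0 for no effect and ±100 for the full control effect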
Method in brief: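 Emission at 460 and 530 nm (excitation 405 nm) reports SIE-controlled beta-lactamase in ME-180 cells. Cells received compound with 40 pM IL-6 for 5 hrs at 37 C; data scaled between 300 pM IL-6 and 125 nM JAK-inhibitor controls.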

[5] = molecular target: Glucocorticoid receptor (Homo sapiens) (UniProt P04150); assay: GR-EFC Redistribution (AID 451; calls by dose curve; note: potency is the fitted concentration of half-maximal effect); details: CHO-K1 GR-EFC translocation, beta-gal luminescence, 2 h
Method in brief: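 Translocation of GR-ED fusion to nuclear EA restores b-gal, read by luminescence after 1 h room-temperature detection. Engineered CHO-K1 biosensor cells, 1,000/well, exposed 2 h at 37 C to titrations up to 46 uM final.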

[6] = molecular target: Mitogen-activated protein kinase 10 (Mus musculus) (UniProt Q61831); assay: JNK3 AlphaScreen Assay (AID 530); details: JNK3 lysate, c-Jun phosphorylation; series mostly up to 57.1 µM;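 note: kinase came from lysate of stimulated human HepG2 cells; signal reports phosphorylation of biotinylated GST-cJun 1-79 at Ser73 with 10 µM ATP; % is set by controls: 0 for no effect and ±100 for the full control effect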
Method in brief: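 qHTS titrations with 15 min compound pre-incubation before adding ATP (10 uM final). Read-out: AlphaScreen of Ser73-phosphorylated biotin-GST-cJun using HepG2 lysate JNK3 activated by IL-1β and TNFα.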

[7] = molecular target: 3',5'-cyclic-AMP phosphodiesterase 4B (Homo sapiens) (UniProt Q07343); assay: qHTS Assay for Inhibitors of PDE-IV (AID 607; active = well fitted activation curve with a large enough effect in the main read-out, with a control signal flat, not every such curve was filed as active; note: % of control where 0% means no effect); details: HEK293 ACTOne CNG channel cells, membrane potential fluorescence; series mostly up to 22.9 µM
Method in brief: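 The readout is membrane depolarisation from a cAMP-sensing CNG channel, detected with a potential dye at ex 535/em 590. Cells were HEK293-derived (endogenous PDE-IV) at 1000 cells/well, titrated up to 22.9 uM final.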

[8] = molecular target: Cytochrome P450 3A4 (Homo sapiens) (UniProt P08684); assay: qHTS Assay for Activators of Cytochrome P450 3A4 (AID 885; active = well fitted curve in the direction sought with a large enough effect; an effect the other way counts as inactive or inconclusive; note: nearly all actives have a fitted effect of over 65% in size; note: potency is the fitted concentration of half-maximal effect); details: recombinant CYP3A4, Luciferin-PPXE luminescence, 60 min; series mostly up to 57.1 µM
Method in brief: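 Activators are scored by enhanced luminescence from CYP3A4 conversion of luciferin-PPXE (25uM, equal to KM) to luciferin, after 60 min at RT with an NADPH-regenerating system.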

[9] = qHTS Assay for Lipid Storage Modulators (AID 1519; calls by dose curve); details: Drosophila S3 cells, BODIPY lipid droplet/cell ratio, laser cytometry, cells loaded with oleic acid; for activity change, negative = inhibition: at 57.5 µM (top of the series)
Method in brief: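 Cells seeded at 5,000 per well were treated with compounds over a concentration series and loaded with oleic acid (400 uM, as added). Lipid droplet fluorescence (488 nm excitation, 500-530 nm channel) was read by laser-scanning cytometry and normalized to 20 uM Triacsin C.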

[10] = Primary qHTS for small molecule stabilizers of the endoplasmic reticulum resident proteome: Secreted ER Calcium Modulated Protein (SERCaMP) assay (AID 1508630; active = well fitted curve in the direction sought with a large enough effect; an effect the other way counts as inactive or inconclusive; note: % is set by controls: 0 for no effect and ±100 for the full control effect); details: SH-SY5Y GLuc-SERCaMP (Gaussia luciferase released on ER calcium loss) secretion, thapsigargin, luminescence; series mostly up to 38.4 µM
Method in brief: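 The SH-SY5Y reporter protocol was run at 3 concentrations up to 38.3 uM (primary) or 11 concentrations (follow-up): 16 h compound, 100 nM thapsigargin for 4 h, then extracellular luciferase luminescence.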

[11] = molecular target: Cytochrome P450 2D6 (Homo sapiens) (UniProt P10635); assay: qHTS Assay for Inhibitors and Substrates of Cytochrome P450 2D6 (AID 891; active = well fitted curve in the direction sought with a large enough effect; an effect the other way counts as inactive or inconclusive; note: potency is the fitted concentration of half-maximal effect; nearly all actives have a fitted effect of over 60% in size); details: recombinant CYP2D6, luciferin-ME EGE luminescence; series mostly up to 57.1 µM
Method in brief: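 Luminescent read-out of luciferin formed by 5 nM human CYP2D6 demethylating 30 uM Luciferin-ME EGE (Km level) over 60 min at room temperature after NADPH regeneration addition. Data normalized to full inhibition by 1.43 uM quinidine.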

[12] = molecular target: Cytochrome P450 3A4 (Homo sapiens) (UniProt P08684); assay: qHTS Assay for Inhibitors and Substrates of Cytochrome P450 3A4 (AID 884; active = well fitted curve in the direction sought with a large enough effect; an effect the other way counts as inactive or inconclusive; note: % is set by controls: 0 for no effect and ±100 for the full control effect; nearly all actives have a fitted effect of over 50% in size); details: recombinant CYP3A4, Luciferin-PPXE luminescence; series mostly up to 57.1 µM
Method in brief: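 Luminescent readout of luciferin produced by CYP3A4 (20 nM) dealkylation of Luciferin-PPXE, 25 uM (its KM). NADPH-driven reaction ran 60 min at RT after 10 min compound preincubation; data scaled to 57 uM ketoconazole as 100% inhibition.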

[13] = molecular target: Cytochrome P450 2C9 (Homo sapiens) (UniProt P11712); assay: qHTS Assay for Inhibitors and Substrates of Cytochrome P450 2C9 (AID 883; active = well fitted curve in the direction sought with a large enough effect; an effect the other way counts as inactive or inconclusive; note: nearly all actives have a fitted effect of over 60% in size; note: potency is the fitted concentration of half-maximal effect); details: recombinant CYP2C9, luciferin-H luminescence, 60 min; series mostly up to 57.1 µM
Method in brief: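 Inhibition of CYP2C9 is scored as loss of luminescence, with 57uM sulphaphenazole defining 100% inhibition. Substrate Luciferin-H is used at 100uM, equal to its KM; enzyme at 10nM in 25mM KPO4, 60 min at 37C with NADPH regeneration.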

[14] = qHTS Assay for Identification of Small Molecule Agonists for Hypoxia Response Element Signaling Pathway (AID 914; active = well fitted activation curve with a large enough effect in the signal ratio, with a control signal flat, not every such curve was filed as active; the % refers to the signal ratio; note: % of control where 0% means no effect); details: ME-180 (cervical carcinoma) HRE-bla reporter, beta-lactamase ratio, CoCl2, 17 h; activation: stronger effect = higher value
Method in brief: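 Cells were plated overnight, pin-dosed with compound in a titration series, co-stimulated with EC50 CoCl2 and incubated 17 hours at 37 degrees Celsius. CCF4 substrate was then loaded, and AC50 values came from the 460nm/530nm ratio.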

[15] = molecular target: Cytochrome P450 2C19 (Homo sapiens) (UniProt P33261); assay: qHTS Assay for Inhibitors and Substrates of Cytochrome P450 2C19 (AID 899; active = well fitted curve in the direction sought with a large enough effect; an effect the other way counts as inactive or inconclusive; note: potency is the fitted concentration of half-maximal effect; nearly all actives have a fitted effect of over 60% in size); details: recombinant CYP2C19, luciferin-H EGE luminescence; series mostly up to 57.1 µM
Method in brief: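 5nM enzyme + 10uM Luciferin-H EGE (=KM), 50mM KPO4; cpd pin-transferred, 10 min 37C; NADPH regen, 60 min 37C; stopped w/ luciferin detection reagent, 20 min; luminescence. Normalized to 57uM ketoconazole (AC100).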

[16] = measured here: cell count channel max response
[17] = measured here: lipid channel max response

Sequence of 3',5'-cyclic-AMP phosphodiesterase 4B (Homo sapiens) (Q07343 whole entry, looked up): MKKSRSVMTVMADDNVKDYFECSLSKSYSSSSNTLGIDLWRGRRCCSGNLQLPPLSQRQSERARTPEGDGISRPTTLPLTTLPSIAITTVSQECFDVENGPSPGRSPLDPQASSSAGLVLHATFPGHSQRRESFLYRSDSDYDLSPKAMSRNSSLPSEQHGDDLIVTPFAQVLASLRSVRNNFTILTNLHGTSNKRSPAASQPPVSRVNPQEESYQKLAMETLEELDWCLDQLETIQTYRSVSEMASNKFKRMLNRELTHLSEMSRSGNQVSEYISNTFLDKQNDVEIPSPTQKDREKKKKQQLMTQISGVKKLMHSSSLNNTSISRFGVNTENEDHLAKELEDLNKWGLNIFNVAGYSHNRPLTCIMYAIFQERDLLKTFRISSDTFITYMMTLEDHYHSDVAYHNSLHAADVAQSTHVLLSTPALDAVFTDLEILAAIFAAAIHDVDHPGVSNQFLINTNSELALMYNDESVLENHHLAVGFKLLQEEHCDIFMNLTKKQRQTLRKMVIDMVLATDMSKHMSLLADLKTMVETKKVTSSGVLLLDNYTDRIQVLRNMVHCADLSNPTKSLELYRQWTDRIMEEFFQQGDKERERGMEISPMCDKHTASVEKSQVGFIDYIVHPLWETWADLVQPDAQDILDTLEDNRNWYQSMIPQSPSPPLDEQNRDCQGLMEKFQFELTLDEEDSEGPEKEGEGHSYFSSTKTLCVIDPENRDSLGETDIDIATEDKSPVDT
Sequence of Cytochrome P450 2D6 (Homo sapiens) (P10635 whole entry, looked up): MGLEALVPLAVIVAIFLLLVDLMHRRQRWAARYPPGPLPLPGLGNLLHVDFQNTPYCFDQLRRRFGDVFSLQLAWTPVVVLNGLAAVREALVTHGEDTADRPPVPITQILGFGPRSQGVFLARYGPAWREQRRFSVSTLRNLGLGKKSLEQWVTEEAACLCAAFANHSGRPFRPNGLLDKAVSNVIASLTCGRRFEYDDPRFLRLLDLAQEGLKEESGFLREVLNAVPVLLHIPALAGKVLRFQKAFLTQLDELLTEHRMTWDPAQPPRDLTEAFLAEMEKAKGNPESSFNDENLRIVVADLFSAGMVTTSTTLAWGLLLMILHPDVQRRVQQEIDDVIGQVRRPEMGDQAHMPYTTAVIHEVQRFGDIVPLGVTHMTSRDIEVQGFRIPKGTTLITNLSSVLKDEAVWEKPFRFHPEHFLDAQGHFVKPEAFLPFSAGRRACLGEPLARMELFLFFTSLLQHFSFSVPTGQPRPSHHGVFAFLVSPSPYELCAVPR
Sequence of Cytochrome P450 1A2 (Homo sapiens) (P05177 whole entry, looked up): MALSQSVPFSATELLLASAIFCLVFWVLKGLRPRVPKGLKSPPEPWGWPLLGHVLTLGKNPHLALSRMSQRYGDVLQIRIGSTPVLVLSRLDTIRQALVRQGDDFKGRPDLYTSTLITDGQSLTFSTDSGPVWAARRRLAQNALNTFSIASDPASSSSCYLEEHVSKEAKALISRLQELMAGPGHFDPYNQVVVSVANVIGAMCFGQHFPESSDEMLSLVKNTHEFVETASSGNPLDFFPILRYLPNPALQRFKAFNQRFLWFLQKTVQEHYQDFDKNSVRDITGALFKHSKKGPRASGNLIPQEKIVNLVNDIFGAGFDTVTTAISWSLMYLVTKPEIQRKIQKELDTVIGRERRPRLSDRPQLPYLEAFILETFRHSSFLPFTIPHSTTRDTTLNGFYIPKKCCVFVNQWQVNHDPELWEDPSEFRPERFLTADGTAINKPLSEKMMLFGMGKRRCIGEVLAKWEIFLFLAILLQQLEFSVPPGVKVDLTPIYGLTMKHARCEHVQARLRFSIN
Sequence of Cytochrome P450 3A4 (Homo sapiens) (P08684 whole entry, looked up): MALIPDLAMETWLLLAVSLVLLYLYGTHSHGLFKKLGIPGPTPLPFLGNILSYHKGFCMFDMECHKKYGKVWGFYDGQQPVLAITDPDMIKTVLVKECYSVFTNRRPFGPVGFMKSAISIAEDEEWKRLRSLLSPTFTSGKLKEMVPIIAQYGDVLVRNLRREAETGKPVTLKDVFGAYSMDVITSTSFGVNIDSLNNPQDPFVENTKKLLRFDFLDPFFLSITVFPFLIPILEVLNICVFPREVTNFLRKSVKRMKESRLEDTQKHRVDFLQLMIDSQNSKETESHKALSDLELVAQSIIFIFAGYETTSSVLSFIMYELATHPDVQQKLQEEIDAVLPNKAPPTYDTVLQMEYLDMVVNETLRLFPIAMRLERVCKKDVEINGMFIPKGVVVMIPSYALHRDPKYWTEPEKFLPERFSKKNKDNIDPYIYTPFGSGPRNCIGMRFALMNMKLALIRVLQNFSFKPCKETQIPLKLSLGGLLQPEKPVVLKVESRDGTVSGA
Sequence of Glucocorticoid receptor (Homo sapiens) (P04150 whole entry, looked up, the tested form may be a part): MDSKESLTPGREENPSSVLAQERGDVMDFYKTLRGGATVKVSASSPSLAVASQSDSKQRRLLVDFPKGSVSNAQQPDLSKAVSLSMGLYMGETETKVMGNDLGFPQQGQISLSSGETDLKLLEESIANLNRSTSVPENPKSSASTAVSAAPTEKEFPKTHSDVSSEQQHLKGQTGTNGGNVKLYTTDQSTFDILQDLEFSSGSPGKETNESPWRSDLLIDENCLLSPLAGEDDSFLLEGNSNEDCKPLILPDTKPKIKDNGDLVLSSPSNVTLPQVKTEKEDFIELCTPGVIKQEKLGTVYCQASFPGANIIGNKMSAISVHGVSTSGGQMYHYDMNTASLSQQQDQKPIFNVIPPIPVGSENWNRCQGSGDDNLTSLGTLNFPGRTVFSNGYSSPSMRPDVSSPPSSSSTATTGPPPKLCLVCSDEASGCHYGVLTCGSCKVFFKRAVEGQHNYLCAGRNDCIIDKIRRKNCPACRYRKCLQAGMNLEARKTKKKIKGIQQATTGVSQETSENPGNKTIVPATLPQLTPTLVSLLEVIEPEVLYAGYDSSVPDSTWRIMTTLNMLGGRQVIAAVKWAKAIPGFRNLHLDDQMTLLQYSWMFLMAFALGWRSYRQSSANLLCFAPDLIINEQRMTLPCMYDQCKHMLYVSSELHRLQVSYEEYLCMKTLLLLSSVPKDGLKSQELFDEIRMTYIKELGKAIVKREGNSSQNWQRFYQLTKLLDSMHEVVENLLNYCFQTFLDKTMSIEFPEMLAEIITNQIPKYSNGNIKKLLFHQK
Sequence of Lysosomal acid glucosylceramidase (Homo sapiens) (P04062 whole entry, looked up): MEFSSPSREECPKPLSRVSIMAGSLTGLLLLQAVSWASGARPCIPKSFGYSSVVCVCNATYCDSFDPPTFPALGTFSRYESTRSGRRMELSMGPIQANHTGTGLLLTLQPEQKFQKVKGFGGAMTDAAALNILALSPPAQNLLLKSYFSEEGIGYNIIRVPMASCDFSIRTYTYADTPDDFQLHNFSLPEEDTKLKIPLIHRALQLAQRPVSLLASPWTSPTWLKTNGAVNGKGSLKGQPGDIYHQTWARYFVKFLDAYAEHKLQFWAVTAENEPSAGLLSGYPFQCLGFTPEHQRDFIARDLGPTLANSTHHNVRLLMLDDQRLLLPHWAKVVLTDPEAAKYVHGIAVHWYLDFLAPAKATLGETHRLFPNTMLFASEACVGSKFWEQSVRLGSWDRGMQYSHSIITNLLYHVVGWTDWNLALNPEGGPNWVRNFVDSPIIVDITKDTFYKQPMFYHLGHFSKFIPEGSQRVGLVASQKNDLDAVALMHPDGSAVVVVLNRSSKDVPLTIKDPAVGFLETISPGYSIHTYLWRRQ
Sequence of Cytochrome P450 2C9 (Homo sapiens) (P11712 whole entry, looked up): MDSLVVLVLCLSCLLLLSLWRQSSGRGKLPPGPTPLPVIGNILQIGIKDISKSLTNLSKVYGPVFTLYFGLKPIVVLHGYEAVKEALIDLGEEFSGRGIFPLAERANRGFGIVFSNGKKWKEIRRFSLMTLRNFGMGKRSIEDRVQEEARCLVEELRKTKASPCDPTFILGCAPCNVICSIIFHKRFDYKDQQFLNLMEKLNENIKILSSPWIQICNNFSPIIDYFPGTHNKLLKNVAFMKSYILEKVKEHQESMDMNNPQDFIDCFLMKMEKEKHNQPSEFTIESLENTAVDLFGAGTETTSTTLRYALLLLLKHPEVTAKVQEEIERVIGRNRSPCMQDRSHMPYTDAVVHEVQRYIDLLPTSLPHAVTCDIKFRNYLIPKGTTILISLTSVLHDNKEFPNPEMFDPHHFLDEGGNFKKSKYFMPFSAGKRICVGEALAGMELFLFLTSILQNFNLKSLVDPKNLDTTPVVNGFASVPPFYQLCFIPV
Sequence of Cytochrome P450 2C19 (Homo sapiens) (P33261 whole entry, looked up): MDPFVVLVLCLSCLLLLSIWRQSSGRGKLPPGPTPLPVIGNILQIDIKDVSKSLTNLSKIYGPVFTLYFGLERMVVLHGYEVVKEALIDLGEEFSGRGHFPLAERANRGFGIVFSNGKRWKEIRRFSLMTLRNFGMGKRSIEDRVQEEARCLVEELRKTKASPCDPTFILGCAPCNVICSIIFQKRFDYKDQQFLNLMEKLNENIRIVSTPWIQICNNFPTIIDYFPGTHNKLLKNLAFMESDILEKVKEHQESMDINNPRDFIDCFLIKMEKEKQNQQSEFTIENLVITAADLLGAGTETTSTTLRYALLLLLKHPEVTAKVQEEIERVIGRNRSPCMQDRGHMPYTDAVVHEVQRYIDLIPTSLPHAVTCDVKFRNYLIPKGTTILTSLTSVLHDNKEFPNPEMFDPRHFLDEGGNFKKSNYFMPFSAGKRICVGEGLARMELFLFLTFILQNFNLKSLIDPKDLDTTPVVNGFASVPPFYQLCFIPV

O=C(c1ccncc1)N1CCC2(CCN(Cc3ccncc3)CC2)CC1
23.1%: max response [9, 17]
inactive: Potency [1] > 11.4 µM | activity change, negative = inhibition [2] 7.83% | Potency [3] | activity, negative = inhibition [4] -5.41% | Potency [5] > 46 µM | Potency [6] | Potency [7] | Potency [8] | activity change, negative = inhibition [9] 4.23% | outcome [10]
14.3%: max response [9, 16]

COc1ccccc1CN1CCCC2(CCN(C(=O)c3cccn3C)CC2)C1
inactive: Potency [1] > 11.4 µM | activity change, negative = inhibition [2] -2.64% | Potency [3] | activity, negative = inhibition [4] 4.46% | Potency [5] > 46 µM | Potency [6] | Potency [7] | Potency [8] | activity change, negative = inhibition [9] 4.14% | outcome [10]
29.7%: max response [9, 17]
active: Potency [11] 3.16 µM
21.7%: max response [9, 16]

Cn1cccc1C(=O)N1CCC2(CC1)CN(c1ccccn1)C2
13.8%: max response [9, 17]
active: Potency [8] 12.6 µM
inactive: Potency [1] > 11.4 µM | activity change, negative = inhibition [2] 2.02% | Potency [3] | activity, negative = inhibition [4] -6.36% | Potency [5] > 46 µM | Potency [6] | Potency [7] | activity change, negative = inhibition [9] 5.7% | outcome [10]
7.05%: max response [9, 16]

O=C(Oc1ccccc1)N1CCC2(CC1)CN(c1ccccn1)C2
active: Potency [8] 15.8 µM
3.44%: max response [9, 16]
13.9%: max response [9, 17]
inactive: Potency [1] > 11.4 µM | activity change, negative = inhibition [2] 5.21% | Potency [3] | activity, negative = inhibition [4] -0.424% | Potency [5] > 46 µM | Potency [6] | Potency [7] | Potency [12] | activity change, negative = inhibition [9] 7.94% | outcome [10]

O=C(c1ccncc1)N1CCC2(CC1)CN(Cc1cc(C(F)(F)F)cc(C(F)(F)F)c1)C2
inactive: Potency [1] > 11.4 µM | activity change, negative = inhibition [2] -5.95% | Potency [3] | activity, negative = inhibition [4] -8.98% | Potency [5] > 46 µM | Potency [6] | Potency [7] | Potency [8] | activity change, negative = inhibition [9] 0.924% | outcome [10]
16.4%: max response [9, 17]
9.27%: max response [9, 16]

N#Cc1ccc(CN2CCC3(CC2)CCN(C(=O)c2ccncc2)CC3)cc1
active: Potency [11] 6.31 µM
15.7%: max response [9, 16]
inactive: Potency [1] > 11.4 µM | activity change, negative = inhibition [2] 1.51% | Potency [3] | activity, negative = inhibition [4] -3.87% | Potency [5] > 46 µM | Potency [6] | Potency [7] | Potency [8] | activity change, negative = inhibition [9] 1.92% | outcome [10]
18.7%: max response [9, 17]

COc1ccc(C(=O)N2CCC3(CCCN(Cc4ccccc4OC)C3)CC2)cc1
inactive: Potency [1] > 11.4 µM | activity change, negative = inhibition [2] 0.332% | Potency [3] | activity, negative = inhibition [4] -6.54% | Potency [5] > 46 µM | Potency [6] | Potency [7] | Potency [8] | activity change, negative = inhibition [9] -0.879% | outcome [10]
-8.51%: max response [9, 16]
-6.45%: max response [9, 17]

Cn1cccc1C(=O)N1CCC2(CCCN(Cc3ccc(C#N)cc3)C2)CC1
17.2%: max response [9, 16]
active: Potency [3] 12.6 µM
18.2%: max response [9, 17]
inactive: Potency [1] > 11.4 µM | activity change, negative = inhibition [2] 10.6% | activity, negative = inhibition [4] -1.12% | Potency [5] > 46 µM | Potency [6] | Potency [7] | Potency [8] | activity change, negative = inhibition [9] 1.29% | outcome [10]

Cc1noc(C)c1C(=O)N1CCC2(CCN(Cc3ccccc3)CC2)CC1
22%: max response [9, 17]
inactive: Potency [1] > 11.4 µM | activity change, negative = inhibition [2] 6.02% | Potency [3] | activity, negative = inhibition [4] 1% | Potency [5] > 46 µM | Potency [6] | Potency [7] | Potency [13] | activation [14] -10.3% | activity change, negative = inhibition [9] 0.801% | outcome [10]
19.5%: max response [9, 16]

O=S(=O)(c1ccccc1)N1CCC2(CC1)CN(c1ccccn1)C2
inactive: Potency [1] > 11.4 µM | activity change, negative = inhibition [2] 16% | Potency [3] | activity, negative = inhibition [4] -15% | Potency [5] > 46 µM | Potency [6] | Potency [7] | Potency [8] | activity change, negative = inhibition [9] -4.43% | outcome [10]
-4.86%: max response [9, 16]
-8.67%: max response [9, 17]

Cc1noc(C)c1C(=O)N1CCC2(CCCN(Cc3ccccc3)C2)CC1
21.7%: max response [9, 17]
15.8%: max response [9, 16]
inactive: Potency [1] > 11.4 µM | activity change, negative = inhibition [2] 3.01% | Potency [3] | activity, negative = inhibition [4] 4.66% | Potency [5] > 46 µM | Potency [6] | Potency [7] | Potency [8] | activity change, negative = inhibition [9] 4.04% | outcome [10]

O=C(c1ccco1)N1CCC2(CC1)CCN(C(c1ccccc1)c1ccccc1)CC2
15%: max response [9, 17]
inactive: Potency [1] > 11.4 µM | activity change, negative = inhibition [2] 0.867% | Potency [3] | activity, negative = inhibition [4] -7.63% | Potency [5] > 46 µM | Potency [6] | Potency [7] | Potency [12] | activity change, negative = inhibition [9] 3.39% | outcome [10]
active: Potency [8] 12.6 µM | Potency [11] 5.01 µM
7.88%: max response [9, 16]

CN1CC[C@@]2(CCCN(C(=O)c3cc(C(F)(F)F)cc(C(F)(F)F)c3)C2)C1
-1.13%: max response [9, 16]
inactive: Potency [1] > 11.4 µM | activity change, negative = inhibition [2] -0.328% | Potency [3] | activity, negative = inhibition [4] 13.1% | Potency [5] > 46 µM | Potency [6] | Potency [7] | Potency [8] | activity change, negative = inhibition [9] 1.24% | outcome [10]
2.81%: max response [9, 17]

Cn1cccc1C(=O)N1CCC2(CC1)CN(c1ccncc1)C2
inactive: Potency [1] > 11.4 µM | activity change, negative = inhibition [2] -6.05% | Potency [3] | activity, negative = inhibition [4] -3.69% | Potency [5] > 46 µM | Potency [6] | Potency [7] | activity change, negative = inhibition [9] 2.57% | outcome [10]
0.464%: max response [9, 16]
4.51%: max response [9, 17]
active: Potency [13] 5.01 µM | Potency [15] 1.26 µM
